Here are results for nine compounds from PubChem BioAssay (NCI).

Among the test systems are NCI-H23 lung; NCI-H226 lung; NCI-H322M lung; HOP-62 NSCLC; NCI-H460 lung; HOP-92 NSCLC; NCI-H522 lung; A549/ATCC NSCLC; 786-0 renal; COLO 205 colon; DU-145 prostate; K-562 leukemia; MALME-3M melanoma; MDA-MB-231 breast; RXF 393 renal; SF-268 CNS; SF-539 CNS; UACC-257 melanoma; M14 melanoma; SF-295 CNS.
Assay in all cases: NCI-60 one-dose screen, 48 h (100 = growth as untreated, 0 = no growth, -100 = all killed)
Holding throughout (settings): 10 µM unless noted

Molecules are shown by their SMILES. About 83,000 compounds went through this panel and 20% of them were active in at least one assay; those are over-represented in the sample as a whole.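 Negative percent growth values reflect cell death: -40 means 40% of the cells present at the start died, and -100 means all died.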 Values without a mark were called inactive. Activity calls are given as the source filed them. Rule for the calls: active = growth percent below 10; inactive = the rest.

For the compound `O=Cc1ccc(F)cc1`, the growth was 105% in the test with NCI-H23 lung; 94.7% in the test on NCI-H226 lung; 90.6% with NCI-H322M lung; 108% in the test on HOP-62 NSCLC; 93.9% with NCI-H460 lung; 103% with HOP-92 NSCLC. Moreover, the growth in the test on NCI-H522 lung is 97.8%; in the test on A549/ATCC NSCLC, 108%; with 786-0 renal, 102%; in the test on COLO 205 colon it was 111%; in the test with DU-145 prostate, 109%; in the test on K-562 leukemia it was 127%. Besides, the growth was 85.1% in the test with MALME-3M melanoma; 97.1% in the test with MDA-MB-231 breast; 86.9% with RXF 393 renal; 109% in the test with SF-268 CNS; 101% in the test with SF-539 CNS; 106% in the test on UACC-257 melanoma. In addition, in the test with M14 melanoma, the growth was 106%.
As for `CCNc1ncnc2[nH]ncc12`, the growth in the test with NCI-H23 lung is 114%; in the test with NCI-H226 lung it was 98.9%; with NCI-H322M lung it was 96.1%; with HOP-62 NSCLC, 103%; in the test with NCI-H460 lung, 106%; with HOP-92 NSCLC it was 101%. Further, the growth in the test with NCI-H522 lung was 113%; in the test with A549/ATCC NSCLC, 107%; with 786-0 renal, 105%; in the test on COLO 205 colon, 114%; with DU-145 prostate it was 117%; in the test on K-562 leukemia, 119%. Moreover, the growth is 72% in the test on MALME-3M melanoma; 107% in the test with MDA-MB-231 breast; 112% in the test with SF-268 CNS; 112% with SF-295 CNS; 96.2% in the test with SF-539 CNS; 89.2% in the test on UACC-257 melanoma. The growth in the test on M14 melanoma is 107%.
Turning to `S=c1nc2[nH]c3ccccc3c2n[nH]1`, the growth with NCI-H23 lung is 96.3%; in the test on NCI-H226 lung it was 83.1%; in the test on NCI-H322M lung, 98.9%; in the test with HOP-62 NSCLC, -1.58% (active); in the test on NCI-H460 lung, 99.5%; in the test with HOP-92 NSCLC it was 55.7%. In addition, the growth in the test on NCI-H522 lung was 108%; in the test on A549/ATCC NSCLC, 104%; with 786-0 renal, 109%; with COLO 205 colon it was 108%; in the test with DU-145 prostate it was 102%; in the test on K-562 leukemia, 106%. Moreover, the growth in the test with MALME-3M melanoma is 97.7%; in the test with MDA-MB-231 breast, 86.6%; with SF-268 CNS, 87.6%; in the test on SF-295 CNS, 72%; in the test with SF-539 CNS, 85.1%; in the test with UACC-257 melanoma, 107%. In addition, the growth in the test with M14 melanoma was 107%.
In the case of `CC(C)(CC(=O)O)CC(=O)O`, the growth is 100% with NCI-H23 lung; 96.5% in the test on NCI-H226 lung; 96.7% in the test on NCI-H322M lung; 111% in the test with HOP-62 NSCLC; 102% with NCI-H460 lung; 96.6% in the test with HOP-92 NSCLC. The growth with NCI-H522 lung is 98.5%; in the test with A549/ATCC NSCLC, 101%; in the test with 786-0 renal it was 102%; in the test on COLO 205 colon it was 119%; with DU-145 prostate, 111%; with K-562 leukemia, 107%. Further, the growth in the test with MALME-3M melanoma was 107%; in the test on MDA-MB-231 breast, 95.5%; with SF-268 CNS, 102%; in the test with SF-295 CNS, 110%; in the test with SF-539 CNS, 95%; in the test on UACC-257 melanoma it was 113%. Moreover, the growth in the test with M14 melanoma was 101%.
In the case of `COc1ccc(C2CC(c3ccccc3)=Nc3ccccc3S2)cc1` (centres undefined), the growth with NCI-H23 lung is 98%; in the test on NCI-H226 lung, 98.2%; with NCI-H322M lung, 90.3%; in the test with HOP-62 NSCLC, 98.7%; with NCI-H460 lung, 105%; in the test with HOP-92 NSCLC it was 87.1%. For the same compound, the growth with NCI-H522 lung was 77.6%; in the test on A549/ATCC NSCLC it was 111%; in the test on 786-0 renal it was 98.2%; in the test with COLO 205 colon, 97.1%; with DU-145 prostate, 99.8%; in the test with K-562 leukemia it was 77.9%. Besides, the growth with MALME-3M melanoma was 82.5%; with MDA-MB-231 breast, 98.9%; in the test with SF-268 CNS it was 105%; in the test with SF-539 CNS, 111%; in the test with UACC-257 melanoma it was 103%; with M14 melanoma it was 106%.
`Nc1nnc2cc(F)ccc2n1`: the growth was 90.6% in the test with NCI-H23 lung; 96.3% in the test on NCI-H226 lung; 106% in the test on NCI-H322M lung; 101% in the test with HOP-62 NSCLC; 107% with NCI-H460 lung; 85.2% with HOP-92 NSCLC. Further, the growth in the test on NCI-H522 lung was 99.8%; with A549/ATCC NSCLC, 113%; with 786-0 renal, 105%; in the test on COLO 205 colon it was 134%; with DU-145 prostate, 102%; in the test with K-562 leukemia it was 97.2%. Besides, the growth was 107% with MALME-3M melanoma; 102% in the test on MDA-MB-231 breast; 99.6% in the test on SF-268 CNS; 107% with SF-539 CNS; 110% with UACC-257 melanoma; 99.3% in the test with M14 melanoma.
As to `N=C(N)c1nn(C2OC(CO)C(O)C2O)c2nc[nH]c(=O)c12` (centres undefined), the growth with NCI-H23 lung is -34.1% (active); in the test with NCI-H226 lung, 13.5%; in the test on NCI-H322M lung, 6.64% (active); in the test with HOP-62 NSCLC, -12% (active); in the test with NCI-H460 lung it was 2.95% (active); in the test on HOP-92 NSCLC it was -23.5% (active). The growth in the test with NCI-H522 lung was 11.5%; in the test with A549/ATCC NSCLC it was 19.1%; with 786-0 renal, -2.36% (active); in the test with COLO 205 colon, -11.5% (active); with DU-145 prostate, -49.1% (active); in the test with K-562 leukemia, -5.78% (active). Moreover, the growth in the test on MALME-3M melanoma was -39.9% (active); with MDA-MB-231 breast, -15.3% (active); in the test on SF-268 CNS, -7.38% (active); in the test on SF-295 CNS it was 8.51% (active); in the test on SF-539 CNS, -43.8% (active); in the test on UACC-257 melanoma, 3.08% (active). Further, the growth in the test with M14 melanoma is -54.8% (active).
Turning to `Clc1ncnc2nc[nH]c12`, the growth in the test on NCI-H23 lung is 94.4%; with NCI-H226 lung, 96.3%; with NCI-H322M lung, 104%; in the test with HOP-62 NSCLC, 83.7%; in the test on NCI-H460 lung, 103%; in the test on HOP-92 NSCLC, 68.8%. Also, the growth is 70.5% in the test with NCI-H522 lung; 101% in the test on A549/ATCC NSCLC; 101% with 786-0 renal; 101% in the test with COLO 205 colon; 91% in the test with DU-145 prostate; 90.1% with K-562 leukemia. Besides, the growth is 106% in the test with MALME-3M melanoma; 99% in the test with MDA-MB-231 breast; 95.8% in the test on SF-268 CNS; 107% in the test with SF-295 CNS; 86.4% with SF-539 CNS; 103% in the test with UACC-257 melanoma. The growth in the test with M14 melanoma was 97.5%.
Take `Cc1ccc(NC(=S)N2CCOCC2)cc1C`: the growth with NCI-H23 lung was 107%; in the test on NCI-H226 lung, 92.4%; in the test with NCI-H322M lung, 85.5%; in the test with HOP-62 NSCLC, 99.7%; in the test on NCI-H460 lung, 106%; in the test with HOP-92 NSCLC, 95%. Further, the growth in the test on NCI-H522 lung was 84.2%; in the test on A549/ATCC NSCLC, 96.8%; in the test on 786-0 renal it was 97%; in the test on COLO 205 colon, 118%; in the test on DU-145 prostate, 109%; with K-562 leukemia, 95.4%. Further, the growth was 93.8% in the test on MALME-3M melanoma; 99.9% with MDA-MB-231 breast; 110% in the test on SF-268 CNS; 96.2% with SF-295 CNS; 103% with SF-539 CNS; 93.5% with UACC-257 melanoma. The growth in the test on M14 melanoma is 93.1%.
